# Measured values from PubChem BioAssay.
# Active and inactive are the calls of the source. Unless noted, how the calls were made is not given here.
# Assays:
# [1] = tested on: Wnt5a (protein binding on small-molecule microarray); experiment: small molecules binding Wnt5a protein – biophysical, small-molecule microarray, 635/667 nm fluorescence, primary screen (AID 1142); settings: 635 nm fluorescence, higher = more signal;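 further: fluorescence read at 667 nm with signal to noise per printed feature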
# [2] = ATP-based viability of Huh7 replicon cells – cell-based, CellTiter-Glo luminescence, basal, 48 h, cytotoxicity control for HCV replication inhibitor project, primary screen (AID 1143); settings: higher = more signal, called active from +8 up or from −8 down;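 further: Huh7 hepatoma cells carrying a hepatitis C replication reporter with no stimulus; test concentration not given here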
# [3] = Pseudomonas biofilm growth suppression – PAO1 strain, BacTiter-Glo luminescence, LB-PBS, primary screen (AID 1144); settings: P. aeruginosa PAO1 biofilm, 12 h, higher = more signal
# [4] = basal CRE-LacZ reporter activity in PC12 – cell-based, unstimulated, primary screen (AID 1145); settings: no forskolin, luminescence, 4.5 h, higher = more signal, called active from +8 up or from −8 down
# [5] = forskolin-driven CRE-LacZ activity in PC12 – cell-based, CRE-LacZ reporter, forskolin-stimulated, primary screen (AID 1146); settings: luminescence, 4.5 h, higher = more signal, called active from +8 up or from −8 down;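 further: PC12 cells with 6xCRE LacZ reporter stimulated by forskolin 10 µM; beta-galactosidase reporter signal reflecting CREB driven transcription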
# [6] = biological target: Streptavidin (Streptomyces avidinii) (UniProt P22629); experiment: compounds binding control protein streptavidin – biophysical, small-molecule microarray, 635/667 nm fluorescence, artefact control for SMM compound annotation, primary screen (AID 1147); settings: higher = more signal;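 further: signal reflects streptavidin binding to arrayed compounds as a control protein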
# [7] = probe aInhba binding on compound microarray – biochemical, small-molecule microarray, 635/667 nm fluorescence, primary screen (AID 1148); settings: higher = more signal;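 further: score merges 667nm spot fluorescence with signal-to-noise for antibody binding to printed compounds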
# [8] = biological target: Torsin-1A (Homo sapiens) (UniProt O14656); experiment: TOR1A wild-type binding on microarray – cell lysate, small-molecule microarray, lysate, 635/667 nm, primary screen (AID 1149); settings: COS7 hTOR1A-WT lysate, 635 nm fluorescence, higher = more signal
# [9] = biological target: Torsin-1A (Homo sapiens) (UniProt O14656); experiment: torsin A mutant lysate binding on microarrays – cell lysate, small-molecule microarray, COS7 lysate, 635/667 nm fluorescence, primary screen (AID 1150); settings: COS7 hTOR1A mutant lysate, 635 nm fluorescence, higher = more signal;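 further: score pools 667 nm emission and signal to noise measuring lysate protein binding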
# [10] = tested on: Sonic hedgehog protein (Shh); experiment: Sonic hedgehog microarray binding compounds – biochemical, small-molecule microarray, 635/667 nm fluorescence, primary screen (AID 1151); settings: 635 nm fluorescence, higher = more signal;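 further: Shh protein binding to compounds spotted on small-molecule microarray slides; score combines spot fluorescence intensity with signal-to-noise across triplicate slides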
# [11] = optical density shifts of acrAB sulA E. coli – strain DRC41, OD650, 48 h, E. coli filamentation inducer project, primary screen (AID 1152); settings: higher = more signal, called active from +8 up or from −8 down;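 further: E. coli MC1000 strain DRC41 lacking acrAB efflux pump and sulA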
# [12] = probe aLefty1 binding on compound microarray – biochemical, small-molecule microarray, 635/667 nm fluorescence, primary screen (AID 1153); settings: higher = more signal;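 further: score merges spot fluorescence with signal-to-noise ratio from the scanned slide images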
# [13] = plasmodial surface anion channel blockers, osmotic lysis – cell-based, P. falciparum Indochina, OD700, 1 h, primary screen (AID 1154); settings: P. falciparum Indochina infected RBC osmotic lysis, higher = more signal, called active from +8 up or from −8 down
# [14] = plasmodial surface anion channel blockers, osmotic lysis – cell-based, P. falciparum Indochina, OD700, 2 h, primary screen (AID 1155);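 further: lysis reports solute entry through the parasite surface anion channel PSAC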; settings: P. falciparum Indochina infected erythrocytes, higher = more signal, called active from +8 up or from −8 down
# [15] = changes in parasitized red cell lysis, either direction – P. falciparum Indochina, OD700, 3 h, PSAC antagonist project, primary screen (AID 1156); settings: P. falciparum-infected erythrocytes, osmotic lysis, higher = more signal, called active from +8 up or from −8 down
# [16] = plasmodial surface anion channel blockers, osmotic lysis – cell-based, P. falciparum Indochina, OD700, 18 h, primary screen (AID 1157); settings: P. falciparum Indochina infected erythrocytes, osmotic lysis OD700, 18 h; higher = more signal, called active from +8 up or from −8 down
# [17] = S6 kinase pathway phospho-S6 level changes – cell-based, A549, cytoblot, luminescence, serum-stimulated, primary screen (AID 1158); settings: 5 h, higher = more signal;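 further: serum-stimulated A549 lung adenocarcinoma cells; signal is phosphorylated S6 detected by cytoblot immunostaining with HRP secondary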
# [18] = biological target: NADPH oxidase 2 (Homo sapiens) (UniProt P04839); experiment: compounds shifting NOX2 Amplex Red fluorescence – cell-based, HEK293-NOX2, PMA-stimulated, NOX inhibitor project, primary screen (AID 1159); settings: 45 min, higher = more signal, called active from +8 up or from −8 down; further: test concentration not given here
# [19] = biological target: NADPH oxidase 4 (Homo sapiens) (UniProt Q9NPH5); experiment: compounds shifting NOX4 Amplex Red fluorescence – cell-based, HEK293-NOX4, tetracycline-induced, NOX inhibitor project, primary screen (AID 1160); settings: HEK293-NOX4, Amplex Red H2O2 fluorescence, 45 min; higher = more signal, called active from +8 up or from −8 down
# [20] = biological target: NADPH oxidase 5 (Homo sapiens) (UniProt Q96PH1); experiment: compounds shifting NOX5 Amplex Red fluorescence – cell-based, HEK293-NOX5, NOX inhibitor project, primary screen (AID 1161); settings: HEK293-NOX5, ionomycin, 45 min, higher = more signal
# Chain of NADPH oxidase 5 (Homo sapiens) (Q96PH1 whole entry, looked up): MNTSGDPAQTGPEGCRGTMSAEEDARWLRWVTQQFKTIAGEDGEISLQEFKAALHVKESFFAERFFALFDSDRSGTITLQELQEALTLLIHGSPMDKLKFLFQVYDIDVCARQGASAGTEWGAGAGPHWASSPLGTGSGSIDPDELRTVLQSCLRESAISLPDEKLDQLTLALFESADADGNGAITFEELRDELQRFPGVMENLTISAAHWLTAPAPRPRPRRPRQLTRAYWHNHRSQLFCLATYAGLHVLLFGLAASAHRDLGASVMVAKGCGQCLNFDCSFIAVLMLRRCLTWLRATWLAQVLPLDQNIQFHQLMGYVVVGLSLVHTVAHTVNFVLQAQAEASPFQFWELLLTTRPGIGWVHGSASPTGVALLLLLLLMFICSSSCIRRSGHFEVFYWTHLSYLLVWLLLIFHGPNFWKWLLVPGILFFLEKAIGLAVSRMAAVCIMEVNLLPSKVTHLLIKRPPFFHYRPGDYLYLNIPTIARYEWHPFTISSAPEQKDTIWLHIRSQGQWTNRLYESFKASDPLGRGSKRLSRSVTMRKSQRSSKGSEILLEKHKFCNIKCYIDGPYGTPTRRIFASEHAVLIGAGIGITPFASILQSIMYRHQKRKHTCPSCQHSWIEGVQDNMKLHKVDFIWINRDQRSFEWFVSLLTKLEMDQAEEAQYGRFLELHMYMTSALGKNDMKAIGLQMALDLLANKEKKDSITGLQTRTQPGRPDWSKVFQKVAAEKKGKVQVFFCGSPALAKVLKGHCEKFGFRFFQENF
# Chain of NADPH oxidase 2 (Homo sapiens) (P04839 whole entry, looked up): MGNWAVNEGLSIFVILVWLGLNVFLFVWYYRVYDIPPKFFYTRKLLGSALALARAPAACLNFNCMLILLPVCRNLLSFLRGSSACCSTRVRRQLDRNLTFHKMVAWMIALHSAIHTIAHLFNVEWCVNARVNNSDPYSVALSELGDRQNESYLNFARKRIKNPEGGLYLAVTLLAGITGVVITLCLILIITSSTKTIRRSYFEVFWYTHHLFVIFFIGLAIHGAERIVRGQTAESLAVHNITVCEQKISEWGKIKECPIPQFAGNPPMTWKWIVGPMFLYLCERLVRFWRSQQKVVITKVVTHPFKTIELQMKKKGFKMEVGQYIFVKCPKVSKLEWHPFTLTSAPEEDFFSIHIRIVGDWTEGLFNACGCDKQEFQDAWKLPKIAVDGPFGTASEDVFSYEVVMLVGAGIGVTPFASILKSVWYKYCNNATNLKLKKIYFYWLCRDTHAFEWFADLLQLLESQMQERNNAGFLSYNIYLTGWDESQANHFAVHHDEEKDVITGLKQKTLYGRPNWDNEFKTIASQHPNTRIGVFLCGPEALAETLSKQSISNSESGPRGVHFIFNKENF
# Chain of NADPH oxidase 4 (Homo sapiens) (Q9NPH5 whole entry, looked up): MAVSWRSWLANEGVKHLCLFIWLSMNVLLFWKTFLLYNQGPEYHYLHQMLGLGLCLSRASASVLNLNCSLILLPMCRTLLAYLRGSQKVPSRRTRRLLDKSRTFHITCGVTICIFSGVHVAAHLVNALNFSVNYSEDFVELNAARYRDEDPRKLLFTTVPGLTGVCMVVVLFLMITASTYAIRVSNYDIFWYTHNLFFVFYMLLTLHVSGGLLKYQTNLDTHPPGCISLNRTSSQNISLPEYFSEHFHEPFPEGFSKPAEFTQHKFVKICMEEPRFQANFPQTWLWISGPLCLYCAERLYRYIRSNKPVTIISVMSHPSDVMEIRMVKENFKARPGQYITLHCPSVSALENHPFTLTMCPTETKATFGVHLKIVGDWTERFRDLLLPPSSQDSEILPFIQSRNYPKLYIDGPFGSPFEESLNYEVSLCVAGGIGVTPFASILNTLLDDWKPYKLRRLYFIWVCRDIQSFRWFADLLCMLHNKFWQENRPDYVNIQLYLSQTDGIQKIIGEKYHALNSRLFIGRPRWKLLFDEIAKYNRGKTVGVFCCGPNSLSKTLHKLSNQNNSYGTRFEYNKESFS
# Chain of Torsin-1A (Homo sapiens) (O14656 whole entry, looked up): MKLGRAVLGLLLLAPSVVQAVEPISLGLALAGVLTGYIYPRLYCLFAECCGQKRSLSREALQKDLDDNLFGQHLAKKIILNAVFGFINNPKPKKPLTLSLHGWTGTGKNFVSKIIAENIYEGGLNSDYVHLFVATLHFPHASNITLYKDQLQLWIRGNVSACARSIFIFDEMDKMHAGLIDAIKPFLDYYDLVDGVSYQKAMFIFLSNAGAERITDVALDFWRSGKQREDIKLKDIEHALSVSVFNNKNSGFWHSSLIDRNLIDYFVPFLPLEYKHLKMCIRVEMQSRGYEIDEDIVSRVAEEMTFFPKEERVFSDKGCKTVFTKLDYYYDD
# Chain of Streptavidin (Streptomyces avidinii) (P22629 whole entry, looked up): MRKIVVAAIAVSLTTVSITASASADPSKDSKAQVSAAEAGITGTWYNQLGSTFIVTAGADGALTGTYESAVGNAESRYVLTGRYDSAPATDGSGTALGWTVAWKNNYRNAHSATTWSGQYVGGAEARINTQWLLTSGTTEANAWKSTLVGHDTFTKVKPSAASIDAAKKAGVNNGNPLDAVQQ
SMILES,composite z-score [1],z-score [2],z-score [3],z-score [4],z-score [5],composite z-score [6],composite z-score [7],composite z-score [8],composite z-score [9],composite z-score [10],z-score [11],composite z-score [12],z-score [13],z-score [14],z-score [15],z-score [16],z-score [17],z-score [18],z-score [19],z-score [20]
CC(C)(C)OC(=O)CC[C@@]1(C(=O)O)N=C(c2ccc(OCCCO)cc2)O[C@@H]1c1ccccc1,-0.181,-0.97 (inactive),-0.335 (inactive),-0.94 (inactive),-0.374 (inactive),0.0425,0.0154,0.961,0.694,-0.736,0.0442 (inactive),0.284,6.52 (inactive),0.0947 (inactive),-0.819 (inactive),0.0734 (inactive),-0.407,0.104 (inactive),1.27 (inactive),0.548
O=C1NC(=O)C2C1C=CC(C(O)c1c(F)cccc1Cl)N2Nc1ccccn1 (stereo not given),0.233,0.63 (inactive),0.475 (inactive),0.0535 (inactive),0.204 (inactive),-0.201,-0.0195,0.355,0.222,-0.0146,-0.805 (inactive),0.245,-0.0298 (inactive),0.653 (inactive),-0.254 (inactive),0.828 (inactive),-1.1,-1.84 (inactive),-3 (inactive),-2.23
CCOC(=O)C1=CC[C@@H](c2ccccc2)N(S(=O)(=O)c2ccc(C)cc2)C1,0.0639,-2.28 (inactive),0.84 (inactive),0.229 (inactive),0.368 (inactive),0.342,0.0633,0.303,0.17,-0.474,-1.46 (inactive),0.638,2.45 (inactive),0.596 (inactive),0.517 (inactive),0.509 (inactive),-0.506,-0.0336 (inactive),-1.44 (inactive),-1.63
CC(C)(C)OC(=O)CC[C@]1(C(=O)NCCN2CCOCC2)N=C(c2ccc(OCCCO)cc2)O[C@H]1c1ccccc1,0.298,0.268 (inactive),-0.375 (inactive),-0.174 (inactive),-0.266 (inactive),0.541,0.165,-0.357,0.833,-1.23,0.167 (inactive),0.119,12.5 (active),1.5 (inactive),0.531 (inactive),0.47 (inactive),-0.501,0.618 (inactive),1.54 (inactive),1.42
CCOC(=O)C[C@H]1[C@H](OC(=O)c2ccc(-c3ccccc3)cc2)[C@@H](NC(=O)c2ccc3ccccc3c2)c2cc(OCCCO)ccc2N1C(=O)c1ccc2ccccc2n1,0.0577,0.866 (inactive),-0.0546 (inactive),-0.593 (inactive),-0.611 (inactive),1.02,0.106,0.138,0.527,0.539,-0.572 (inactive),0.302,4.55 (inactive),0.568 (inactive),-0.559 (inactive),0.159 (inactive),0.762,-1.35 (inactive),0.928 (inactive),0.0885
C=CCOC(=O)[C@@H]1[C@H]2C(=O)O[C@H](c3ccccc3)[C@H](c3ccccc3)N2[C@H](c2ccc(OCCOC(=O)[C@H]3C[C@H]4C(=O)N[C@@H](CCCCNC(C)=O)C(=O)N4[C@H]3c3cccc(OCCO)c3)cc2)[C@@]12C(=O)Nc1ccc(I)cc12,0.218,-0.495 (inactive),-0.929 (inactive),-0.256 (inactive),0.215 (inactive),0.356,-0.0313,1.01,0.495,1.89,-0.04 (inactive),-0.0358,3.68 (inactive),1.73 (inactive),0.309 (inactive),1.16 (inactive),-0.479,1.62 (inactive),0.898 (inactive),1.86
COc1ccc([Si](C)(C)[C@@H]2[C@@H](CCO)O[C@]3(C(=O)N(Cc4cccc(N5C(=O)c6ccccc6Oc6ccccc65)c4)c4ccccc43)[C@H]2C)cc1,-0.193,-5.77 (inactive),-1.34 (inactive),6.17 (inactive),0.291 (inactive),-0.313,-0.251,-0.133,-0.548,-0.264,0.705 (inactive),0.0355,2.72 (inactive),3.13 (inactive),0.207 (inactive),1.77 (inactive),0.243,0.423 (inactive),0.543 (inactive),1.98
O=C1C2C=CC(C(O)c3cc(C(F)(F)F)cc(C(F)(F)F)c3)N(Nc3ccc([N+](=O)[O-])cc3)C2C(=O)N1c1ccccc1 (stereo not given),0.553,-4.58 (inactive),-0.0376 (inactive),1.63 (inactive),-0.303 (inactive),1.02,0.358,0.621,0.428,0.74,-1.58 (inactive),0.361,6.16 (inactive),2.01 (inactive),-6.7 (inactive),1.24 (inactive),-0.431,-0.378 (inactive),-2.65 (inactive),-1.68
O=C(NC1CC1)[C@@H]1c2ccccc2C(=O)N(Cc2ccccc2)[C@H]1c1ccc(CO)cc1,0.336,-0.878 (inactive),-0.55 (inactive),-0.825 (inactive),-1.22 (inactive),-0.928,0.0111,-0.892,-0.665,0.443,0.651 (inactive),0.0191,2.58 (inactive),0.258 (inactive),1.38 (inactive),0.0604 (inactive),0.666,-0.962 (inactive),0.623 (inactive),-1.52
CN(C)CCCCNC(=O)[C@H]1C[C@H]2C(=O)N3CCC[C@H]3C(=O)N2[C@H]1c1ccc(O)cc1,-1,-2.49 (inactive),-1.5 (inactive),-0.667 (inactive),-0.942 (inactive),-1.34,-0.643,-1.3,-1.04,-0.229,1.67 (inactive),-0.926,0.148 (inactive),-1.79 (inactive),1.55 (inactive),-2.18 (inactive),0.752,-0.714 (inactive),-0.561 (inactive),-3.16
CO[C@H]1O[C@H](CO)[C@@H](OC(=O)Nc2ccccc2-c2ccccc2)[C@H](OC(=O)Nc2ccc3c(c2)OCO3)[C@@H]1OC(=O)Nc1ccc2c(c1)OCO2,0.25,-2.72 (inactive),0.233 (inactive),0.792 (inactive),-1.52 (inactive),0.282,0.361,0.388,1.41,0.91,-0.609 (inactive),0.658,15.3 (active),2.72 (inactive),1.22 (inactive),1.11 (inactive),-0.0176,0.878 (inactive),-0.722 (inactive),-1.49
CCCNC(=O)[C@@]1(c2ccc([N+](=O)[O-])cc2)CC(=O)N(C2CCCCC2)[C@@H]1c1ccc(CO)cc1I,1.01,-4.24 (inactive),-0.326 (inactive),-0.682 (inactive),1.18 (inactive),0.277,0.306,0.224,0.451,1.85,-0.123 (inactive),0.317,19.3 (active),3.4 (inactive),3.38 (inactive),0.722 (inactive),-0.275,1.02 (inactive),0.187 (inactive),1.16
COc1ccc([Si](C)(C)[C@@H]2[C@@H](CCn3cc([C@H](O)c4ccccc4)nn3)O[C@]3(C(=O)N(Cc4ccc(N5CCOC5=O)cc4)c4ccccc43)[C@H]2C)cc1,0.127,-3.81 (inactive),-0.41 (inactive),-0.0533 (inactive),-0.0224 (inactive),0.204,-0.128,1.15,1.14,1.85,1.34 (inactive),0.142,28.2 (active),17.1 (active),1.45 (inactive),1.63 (inactive),0.0719,1.31 (inactive),2.36 (inactive),1.74
COc1cc2c(cc1O)C(C)N(Cc1cc3c(cc1Br)OCO3)CC2 (stereo not given),-0.131,-3.33 (inactive),0.3 (inactive),1.27 (inactive),0.861 (inactive),-0.679,-0.157,-1.12,-0.829,-0.836,1.2 (inactive),-0.0196,2.87 (inactive),0.551 (inactive),0.117 (inactive),0.401 (inactive),0.36,-3.74 (inactive),-2.96 (inactive),-2.91
O=C(CS)NCCCCCCNC(=O)[C@@H]1C[C@@H]2C(=O)N3CCC[C@H]3C(=O)N2[C@@H]1c1cccc(OCCO)c1,0.939,-0.497 (inactive),-1.05 (inactive),-1.35 (inactive),-1.07 (inactive),0.283,-0.128,1.19,1.34,1.7,1.89 (inactive),0.113,2.94 (inactive),-0.677 (inactive),1.94 (inactive),-1.78 (inactive),2.09,1.17 (inactive),0.87 (inactive),0.222
[N-]=[N+]=NCc1ccccc1C[C@@]1(C(=O)NCCN2CCOCC2)N=C(c2ccc(OCCCO)cc2)O[C@@H]1c1ccccc1N=[N+]=[N-],0.512,-5.21 (inactive),-0.503 (inactive),0.69 (inactive),-1.46 (inactive),0.408,0.0906,0.5,1.73,-0.492,-0.337 (inactive),0.534,31.3 (active),27.4 (active),2.72 (inactive),2.46 (inactive),1.17,-3.58 (inactive),-1.36 (inactive),-2.32
